Measured values: PubChem BioAssay (Tox21)
Records with an inconclusive call do not appear. A call without a number means that no potency is given here. The source made the active and inactive calls. Unless noted, the call rests on the fitted dose curve; in most records, active means well fitted curve in the direction sought with a large enough effect in the repeat runs; inconclusive means weak or mixed curves; inactive means no such curve, though single readings can be large; an effect the other way counts as inactive or inconclusive.

How the values were obtained:
[1] = qHTS assay to identify small molecule that activate the aryl hydrocarbon receptor (AhR) signaling pathway - cell viability counter screen (AID 743086); further: nearly all actives have a fitted effect of over 45% in size; further: potency means the concentration at half of the fitted maximal effect
Method in brief: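 Cytotoxicity counter screen: CellTiter-Fluor signal (30 min, 37 C) in 4000 HepG2 cells/well carrying the DRE-luciferase reporter, following 24 h compound exposure at 37 C.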

[2] = qHTS assay to identify small molecule antagonists of the peroxisome proliferator-activated receptor gamma (PPARg) signaling pathway - cell viability counter screen (AID 743194); further: nearly all actives have a fitted effect of over 55% in size
Method in brief: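 Viability was measured as CellTiter-Glo luminescence in GeneBLAzer PPARg UAS-bla HEK293H cells. These cells had been exposed 17 h at 37 C to compounds together with rosiglitazone at 50 nM final, with the beta-lactamase readout taken in the same wells.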

[3] = qHTS assay for small molecule agonists of the antioxidant response element (ARE) signaling pathway - cell viability counter screen (AID 743203; calls by dose curve; further: nearly all actives have a fitted effect of over 55% in size)
Method in brief: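 Viability counter screen: CellTiter-Glo luminescence, read after 30 min at room temperature, in ARE-bla HepG2 wells. Compound exposure lasted 16 h at 37C/5% CO2, following a 5 h pre-incubation of the cells after plating.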

[4] = qHTS assay for small molecule activators of the heat shock response signaling pathway - cell viability counter screen (AID 743209); further: nearly all actives have a fitted effect of over 50% in size
Method in brief: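 Cytotoxicity counter screen run in the same wells as the heat-shock bla reporter assay: HeLa HSE-bla cells, 5 h compound exposure at 37 C, viability read by CellTiter-Glo luminescence.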

[5] = qHTS assay for small molecule activators of the heat shock response signaling pathway (AID 743210; active means well fitted activation curve with a large enough effect in the signal ratio in the repeat runs, with a control signal flat, not every such curve was filed as active; the % refers to the signal ratio;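 further: HeLa cells with beta-lactamase reporter driven by heat shock elements; series mostly up to about 63 µM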)
Method in brief: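 Fluorescence from a cleaved B/G FRET substrate (2.5 h, room temp) reports HSE-driven beta-lactamase in HeLa cells treated 5 h at 37 C with DMSO-dissolved compounds.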

[6] = qHTS assay to identify small molecule agonists of the peroxisome proliferator-activated receptor delta (PPARd) signaling pathway - cell viability counter screen (AID 743211); further: nearly all actives have a fitted effect of over 55% in size; further: potency means the concentration at half of the fitted maximal effect
Method in brief: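 HEK293H PPARd-bla, 3000 cells/well; 5 h preincubation 37C/5% CO2; cpd in DMSO, 17 h 37C; B/G FRET substrate 2 h RT; CellTiter-Glo 30 min RT, luminescence.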

[7] = target: Peroxisome proliferator-activated receptor delta (Homo sapiens) (UniProt Q03181); test: qHTS assay to identify small molecule agonists of the peroxisome proliferator-activated receptor delta (PPARd) signaling pathway (AID 743212; calls by dose curve;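 further: HEK293H cells with PPARd UAS beta-lactamase reporter GeneBLAzer system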)
Sequence of Peroxisome proliferator-activated receptor delta (Homo sapiens) (Q03181 whole entry, looked up): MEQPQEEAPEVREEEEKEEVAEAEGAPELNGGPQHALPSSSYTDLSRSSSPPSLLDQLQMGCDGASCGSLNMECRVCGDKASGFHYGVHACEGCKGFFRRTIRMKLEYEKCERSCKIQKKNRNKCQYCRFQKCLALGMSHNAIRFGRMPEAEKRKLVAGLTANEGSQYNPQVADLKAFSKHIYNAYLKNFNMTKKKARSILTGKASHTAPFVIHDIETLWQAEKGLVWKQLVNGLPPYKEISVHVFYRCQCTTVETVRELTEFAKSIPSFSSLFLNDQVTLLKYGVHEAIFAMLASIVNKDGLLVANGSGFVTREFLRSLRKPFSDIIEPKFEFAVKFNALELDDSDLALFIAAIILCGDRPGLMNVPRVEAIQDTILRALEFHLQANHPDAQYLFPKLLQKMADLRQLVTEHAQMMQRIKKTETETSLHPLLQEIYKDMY
Method in brief: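 Steps: seed PPARd-bla HEK293H cells; incubate 5 h, 37 C, 5% CO2; add compounds in DMSO; incubate, 37 C; add LiveBLAzer B/G FRET substrate; hold 2 h at room temperature; measure fluorescence.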

[8] = qHTS assay to identify small molecule antagonists of the peroxisome proliferator-activated receptor delta (PPARd) signaling pathway - cell viability counter screen (AID 743213); further: nearly all actives have a fitted effect of over 50% in size
Method in brief: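 Same-well viability: cells pre-incubated 5 h, dosed with compound plus 300 nM L165041, kept 17 h at 37 C, FRET substrate 2 h RT, then CellTiter-Glo 30 min RT and luminescence.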

[9] = target: Peroxisome proliferator-activated receptor delta (Homo sapiens) (UniProt Q03181); test: qHTS assay to identify small molecule antagonists of the peroxisome proliferator-activated receptor delta (PPARd) signaling pathway (AID 743215; active means well fitted inhibition curve with a large enough effect in the signal ratio in the repeat runs, not every such curve was filed as active; the % refers to the signal ratio;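 further: cells stimulated with agonist L165041 at 300 nM final during compound exposure; series mostly up to about 62 µM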)
Method in brief: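 Agonist L165041 (300 nM final) added with compound to PPARd-bla HEK293H UAS-bla reporter cells; 17 h incubation at 37 C. Read-out: LiveBLAzer FRET substrate, 2 h at room temperature, fluorescence intensity.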

[10] = qHTS assay to identify small molecule antagonists of the farnesoid-X-receptor (FXR) signaling pathway - cell viability counter screen (AID 743221; active means well fitted cell-killing curve with a large enough effect in the repeat runs, not every such curve was filed as active; further: nearly all actives have a fitted effect of over 50% in size)
Method in brief: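 Luminescence from CellTiter-Glo measures cytotoxicity in GeneBLAzer FXR-UAS-bla HEK 293T cells. Cells were exposed to compounds with 50 uM chenodeoxycholic acid (final) for 16 h at 37 C, in wells also used for the reporter readout.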

[11] = target: Vitamin D3 receptor (Homo sapiens) (UniProt P11473); test: qHTS assay to identify small molecule agonists of the vitamin D receptor (VDR) signaling pathway (AID 743222; calls by dose curve)
Sequence of Vitamin D3 receptor (Homo sapiens) (P11473 whole entry, looked up): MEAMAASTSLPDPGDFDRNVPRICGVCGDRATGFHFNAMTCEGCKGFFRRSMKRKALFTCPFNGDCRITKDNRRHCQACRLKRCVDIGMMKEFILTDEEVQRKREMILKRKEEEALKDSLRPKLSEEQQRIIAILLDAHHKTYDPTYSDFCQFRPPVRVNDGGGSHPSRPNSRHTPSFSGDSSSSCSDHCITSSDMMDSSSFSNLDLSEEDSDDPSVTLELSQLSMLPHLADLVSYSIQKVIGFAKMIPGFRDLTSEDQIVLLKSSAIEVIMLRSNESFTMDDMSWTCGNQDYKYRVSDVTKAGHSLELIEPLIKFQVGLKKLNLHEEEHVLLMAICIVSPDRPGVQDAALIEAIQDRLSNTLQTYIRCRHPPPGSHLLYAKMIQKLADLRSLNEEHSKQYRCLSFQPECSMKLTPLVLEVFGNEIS
Method in brief: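 Agonist mode, beta-lactamase reporter: fluorescence from LiveBLAzer B/G FRET substrate (2 h, room temperature) read after 16 h compound treatment at 37 C of VDR-bla cells, which were pre-incubated 4 h after seeding.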

[12] = target: Vitamin D3 receptor (Homo sapiens) (UniProt P11473); test: qHTS assay to identify small molecule antagonists of the vitamin D receptor (VDR) signaling pathway (AID 743223; active means well fitted inhibition curve with a large enough effect in the signal ratio in the repeat runs, not every such curve was filed as active; the % refers to the signal ratio)
Method in brief: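 Antagonist mode uses 1alpha,25-dihydroxyvitamin D3 at 3 nM final as stimulus. VDR-bla cells receive compounds in DMSO, incubate 16 h at 37C, then a beta-lactamase FRET substrate for 2 h at room temperature before fluorescence measurement.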

[13] = qHTS assay to identify small molecule agonists of the vitamin D receptor (VDR) signaling pathway - cell viability counter screen (AID 743224); further: series mostly up to about 63 µM; nearly all actives have a fitted effect of over 50% in size
Method in brief: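 Counter screen run in the same wells as the VDR-bla reporter assay: CellTiter-Glo luminescence, 30 min at room temperature, after 16 h compound treatment at 37C of cells pre-plated for 4 h.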

[14] = target: Peroxisome proliferator-activated receptor gamma (Homo sapiens) (UniProt P37231); test: qHTS assay to identify small molecule agonists of the peroxisome proliferator-activated receptor gamma (PPARg) signaling pathway (AID 743094; active means well fitted activation curve with a large enough effect in the signal ratio in the repeat runs, not every such curve was filed as active; the % refers to the signal ratio)
Sequence of Peroxisome proliferator-activated receptor gamma (Homo sapiens) (P37231 whole entry, looked up): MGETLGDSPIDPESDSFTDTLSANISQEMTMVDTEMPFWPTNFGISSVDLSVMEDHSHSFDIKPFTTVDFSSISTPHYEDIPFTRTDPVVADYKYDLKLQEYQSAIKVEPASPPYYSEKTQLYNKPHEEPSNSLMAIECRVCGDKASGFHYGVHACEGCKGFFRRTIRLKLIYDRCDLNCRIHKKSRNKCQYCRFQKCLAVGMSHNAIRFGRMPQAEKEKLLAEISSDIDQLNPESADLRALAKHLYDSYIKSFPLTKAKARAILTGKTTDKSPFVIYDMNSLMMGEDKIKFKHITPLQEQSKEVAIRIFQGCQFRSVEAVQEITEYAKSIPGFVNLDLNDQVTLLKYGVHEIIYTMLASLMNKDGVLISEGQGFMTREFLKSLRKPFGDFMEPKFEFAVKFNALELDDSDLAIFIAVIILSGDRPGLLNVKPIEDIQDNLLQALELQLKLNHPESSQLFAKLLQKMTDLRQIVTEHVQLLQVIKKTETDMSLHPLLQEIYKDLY
Method in brief: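 Agonist activity was taken from a beta-lactamase reporter (FRET substrate, 1 h at room temperature) in HEK293H cells carrying a PPARg UAS-bla construct. Compounds in DMSO were incubated 17 h at 37C after a 5 h cell pre-incubation.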

[15] = target: Peroxisome proliferator-activated receptor gamma (Homo sapiens) (UniProt P37231); test: qHTS assay to identify small molecule antagonists of the peroxisome proliferator-activated receptor gamma (PPARg) signaling pathway (AID 743191; calls by dose curve; further: series mostly up to about 63 µM; nearly all actives have a fitted effect of over 30% in size)
Method in brief: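 Beta-lactamase reporter under UAS control in HEK293H PPARg-bla cells; compound treatment 17 h at 37C. Read-out: fluorescence intensity after 1 h room-temperature incubation with LiveBLAzer B/G FRET substrate.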

[16] = target: Bile acid receptor (Homo sapiens) (UniProt Q96RI1); test: qHTS assay to identify small molecule antagonists of the farnesoid-X-receptor (FXR) signaling pathway (AID 743217; active means well fitted inhibition curve with a large enough effect in the signal ratio in the repeat runs, not every such curve was filed as active; the % refers to the signal ratio)
Sequence of Bile acid receptor (Homo sapiens) (Q96RI1 whole entry, looked up): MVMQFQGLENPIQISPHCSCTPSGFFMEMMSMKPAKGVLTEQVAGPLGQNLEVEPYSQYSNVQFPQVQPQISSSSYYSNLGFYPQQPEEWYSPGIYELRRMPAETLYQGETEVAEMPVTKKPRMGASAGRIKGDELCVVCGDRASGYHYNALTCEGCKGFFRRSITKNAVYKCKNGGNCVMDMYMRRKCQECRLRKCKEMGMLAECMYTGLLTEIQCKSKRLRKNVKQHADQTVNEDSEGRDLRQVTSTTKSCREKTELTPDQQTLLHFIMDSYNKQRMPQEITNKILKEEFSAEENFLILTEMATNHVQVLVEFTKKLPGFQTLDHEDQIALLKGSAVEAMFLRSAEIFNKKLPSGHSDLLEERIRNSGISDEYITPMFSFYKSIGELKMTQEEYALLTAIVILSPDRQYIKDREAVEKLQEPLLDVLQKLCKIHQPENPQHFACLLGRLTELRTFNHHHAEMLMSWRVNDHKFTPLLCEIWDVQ
Method in brief: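 Antagonist mode: chenodeoxycholic acid at 50 uM final stimulates a UAS-driven beta-lactamase reporter in HEK 293T FXR-bla cells during 16 h, 37C compound exposure. Read-out is FRET substrate fluorescence after 2 h at room temperature.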

[17] = qHTS assay to identify small molecule agonists of the farnesoid-X-receptor (FXR) signaling pathway - cell viability counter screen (AID 743218); further: nearly all actives have a fitted effect of over 45% in size
Method in brief: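 Viability counter screen in the same wells: CellTiter-Glo luminescence, 30 min room-temperature incubation, measured after the beta-lactamase read. Cells were GeneBLAzer FXR-UAS-bla HEK 293T, compound-treated 16 h at 37C.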

[18] = target: Bile acid receptor (Homo sapiens) (UniProt Q96RI1); test: qHTS assay to identify small molecule agonists of the farnesoid-X-receptor (FXR) signaling pathway (AID 743220; active means well fitted activation curve with a large enough effect in the signal ratio in the repeat runs, not every such curve was filed as active; the % refers to the signal ratio)
Method in brief: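 FXR-UAS-bla HEK 293T cells carrying a UAS-driven beta-lactamase reporter were plated for 5 h at 37C/5% CO2, then exposed to DMSO-dissolved Tox21 10K compounds for 16 h at 37C. A LiveBLAzer B/G FRET substrate was loaded for 2 h at room temperature before fluorescence reading.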

[19] = qHTS assay for small molecule agonists of the antioxidant response element (ARE) signaling pathway (AID 743202; active means well fitted activation curve with a large enough effect in the signal ratio in the repeat runs, not every such curve was filed as active; the % refers to the signal ratio)
Method in brief: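 Beta-lactamase reporter activity, read as fluorescence intensity, reflects ARE/Nrf2 pathway induction in HepG2 cells after 16 h compound exposure at 37 C; substrate loading was 2 h at room temperature.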

SMILES | Potency [1] | Potency [2] | Potency [3] | Potency [4] | Potency [5] | Potency [6] | Potency [7] | Potency [8] | Potency [9] | Potency [10] | outcome [11] | outcome [12] | Potency [13] | Potency [14] | Potency [15] | Potency [16] | Potency [17] | Potency [18] | Potency [19]
O=C(/C=C/c1ccccc1)OCCCc1ccccc1 | inactive | inactive | inactive | inactive | inactive | inactive | inactive | inactive | inactive | inactive | inactive | inactive | inactive |  |  |  |  |  | 
O=[N+]([O-])c1cccc(S(=O)(=O)NCCNS(=O)(=O)c2cccc([N+](=O)[O-])c2)c1 | inactive |  | inactive | inactive |  | inactive | inactive |  |  | inactive | inactive | inactive | inactive | inactive | inactive | inactive | inactive | inactive | 
NCC1CCCC(CN)C1 (configuration not stated) | inactive | inactive |  | inactive | inactive | inactive | inactive | inactive |  | inactive | inactive |  | inactive | inactive |  | inactive | inactive | inactive | inactive
Fc1c(F)c(F)c(Br)c(F)c1F | inactive | inactive | inactive | inactive | inactive | inactive | inactive | inactive |  | inactive | inactive |  | inactive | inactive |  |  | inactive |  | 
CCCCC(=O)O[C@]1(C(=O)CO)[C@@H](C)C[C@H]2[C@@H]3CCC4=CC(=O)C=C[C@]4(C)[C@@]3(F)[C@@H](O)C[C@@]21C | inactive | inactive | inactive | inactive | inactive | inactive | inactive |  | inactive | inactive | inactive | inactive |  | inactive | inactive |  | inactive |  | 
CO[Si](C)(OC)OC | inactive | inactive | inactive |  |  | inactive | inactive | inactive |  | inactive | inactive | inactive | inactive | inactive |  |  | inactive | inactive | inactive
Cc1nccn1-c1ccc(Sc2cccc(C3(C(N)=O)CCOCC3)c2)cc1 | inactive |  | inactive | inactive | inactive | inactive |  | inactive | inactive | inactive |  |  |  |  | inactive |  |  | inactive | 
CC(N)CN (configuration not stated) | inactive | inactive | inactive | inactive |  | inactive | inactive | inactive |  | inactive |  | inactive | inactive | inactive |  | inactive | inactive | inactive | inactive
CC(CCO)CCc1ccccc1 (configuration not stated) | inactive |  | inactive | inactive | inactive | inactive | inactive | inactive | inactive | inactive | inactive | inactive | inactive | inactive |  | inactive | inactive | inactive | 
O=Cc1c(Cl)cccc1Cl | inactive |  |  | inactive | inactive | inactive | inactive | inactive | inactive | inactive | inactive | inactive | inactive | inactive |  |  | inactive |  | 
CC(=O)[C@H]1CC[C@H]2[C@@H]3C[C@H](C)C4=CC(=O)CC[C@]4(C)[C@H]3[C@@H](O)C[C@]12C | inactive | inactive | inactive | inactive |  | inactive | inactive | inactive |  | inactive | inactive | inactive | inactive | inactive |  | inactive | inactive | inactive | inactive
CCC(=O)OC/C=C/c1ccccc1 | inactive | inactive | inactive | inactive | inactive | inactive | inactive | inactive | inactive | inactive | inactive | inactive | inactive | inactive | inactive | inactive | inactive | inactive | 
CN1CCN(c2c(F)cc3c(=O)c(C(=O)O)cn4c3c2OCN4C)CC1 | inactive | inactive | inactive | inactive |  | inactive | inactive |  | inactive | inactive |  |  | inactive | inactive |  |  |  |  | inactive
CCCCCCCCCCCC[N+](C)(C)CC(=O)[O-] | inactive | inactive |  | inactive | inactive | 15.5 µM (active) | inactive |  | inactive |  | inactive | inactive |  | inactive | inactive | inactive |  | inactive | 
Cc1nc2ccccc2s1 | inactive | inactive | inactive | inactive |  | inactive | inactive | inactive | inactive | inactive | inactive |  | inactive | inactive |  |  | inactive |  | inactive
CCCCCCOC(=O)CCCCCCCC(=O)OCCCCCC | inactive | inactive | inactive | inactive | inactive | inactive | inactive | inactive | inactive | inactive | inactive | inactive | inactive |  |  |  |  |  | inactive
COc1ccccc1N=Nc1c(S(=O)(=O)O)cc2cc(S(=O)(=O)O)cc(NC(C)=O)c2c1O | 22.9 µM (active) | inactive | inactive | inactive | inactive | inactive |  | inactive |  | inactive | inactive | inactive | inactive | inactive |  |  | inactive |  | inactive
